Only a selection was taken, and hits are over-represented in it overall.
FECH inh – inhibitors of human ferrochelatase, primary screen, biochemical, purified FECH, Ni-mesoporphyrin absorbance. Ferrochelatase, mitochondrial (Homo sapiens), P22830. Ni-mesoporphyrin absorbance 550 nm. calls only at 10 µM (by protocol). 3.3% of 20,000 active. AID 1671448, 2021;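 active = enzyme reaction rate more than 3 SD below the solvent-only control wells on the same plate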;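 note: lower slope than DMSO wells means FECH inhibition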
Target sequence (P22830 whole entry, looked up): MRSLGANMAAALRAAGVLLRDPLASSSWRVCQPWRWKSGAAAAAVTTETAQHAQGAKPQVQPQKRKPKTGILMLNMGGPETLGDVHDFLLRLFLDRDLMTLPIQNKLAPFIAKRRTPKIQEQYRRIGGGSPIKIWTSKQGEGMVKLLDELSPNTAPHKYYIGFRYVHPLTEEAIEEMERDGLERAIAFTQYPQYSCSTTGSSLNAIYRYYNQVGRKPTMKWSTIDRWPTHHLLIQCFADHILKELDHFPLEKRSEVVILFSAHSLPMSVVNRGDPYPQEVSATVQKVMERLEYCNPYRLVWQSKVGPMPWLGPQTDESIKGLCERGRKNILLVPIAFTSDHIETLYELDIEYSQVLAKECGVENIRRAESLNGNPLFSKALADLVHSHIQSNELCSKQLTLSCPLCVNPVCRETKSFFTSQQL
Calls only; - = inactive; + = active, no number.

SMILES | FECH inh
O=C1NCC2(CCCN(Cc3cccc(-c4ccccn4)c3)CC2)O1 (configuration not stated) | -
CS(=O)(=O)NC1CCN(C(=O)[C@H](N)c2ccccc2)CC1 | -
CCCCC1CCCN1C(=O)c1cc(-c2ccncc2)n[nH]1 (configuration not stated) | -
Cc1ccc(C(=O)NCCC2=CCCCC2)cc1NC(=O)C1CC1 | -
Cc1cc2nc(CSc3nnc(-c4cc(C)n(C)n4)o3)cc(=O)n2o1 | -
CCc1ccc(S(=O)(=O)NCCn2c(-c3ccc(C)cc3)nc3cccnc32)cc1 | -
COc1ccc(OC)c(Nc2nc(NCCO)nc3c2cnn3-c2ccccc2)c1 | -
COC(=O)c1cc2n(n1)CCN(c1ccnc(SC)n1)C2 | -
Cc1ccc(-c2noc(CSCC(=O)N3CCNC3=O)n2)cc1 | -
COC(C)c1cccc(-c2ncccc2Cl)c1 (configuration not stated) | -
COc1ccc(CNC(=O)CSc2cc(N3CCCCC3)ncn2)cc1 | -
CC(C(=O)N(C)C)N(C)Cc1cccc(C(=O)Nc2ccc[nH]c2=O)c1 (configuration not stated) | -
CN1CCCC(c2n[nH]c(=O)n2CCc2ccccc2)C1 (configuration not stated) | -
Cn1ccc2c(-c3cccc(-n4cnnc4)c3)ccnc21 | -
COc1cccc(NCc2nc3nc(C)c(Cc4ccc(Cl)cc4)c(=O)n3[nH]2)c1 | +
COc1ccc(NC(=O)CSc2cc(N3CCCCC3)ncn2)cc1OC | -
Cc1ccc(NC(=O)C2CCCCC2)cc1OCc1cc(=O)n2cccc(C)c2n1 | +
Cc1ccc(C(=O)N(Cc2nc3nc(C)cc(C)n3n2)c2ccc(F)cc2)cc1 | -
OCCN1CCN(c2nc(Nc3ccc(Cl)cc3)c3cnn(-c4ccccc4)c3n2)CC1 | +
COc1ccc(-c2cc(C(=O)NCc3ccc(F)cc3)[nH]n2)cc1S(N)(=O)=O | -
CCOC(=O)CCc1c(C)nc2nc(CNc3cccc(Cl)c3)[nH]n2c1=O | +
O=C(NC1CC1)C1CCN(c2ccc(-c3cccs3)nn2)CC1 | -
Cc1ccc(NC(=O)CSc2cc(Oc3cc(C)cc(C)c3)ncn2)cc1 | +
O=C(c1cccc2c(=O)c3ccccc3[nH]c12)N1CCCn2cncc2C1 | -
COc1cccc(-c2cc(N3CCN(S(=O)(=O)c4ccc(C)cc4C)CC3)ncn2)c1 | -
SMILES | FECH inh
O=C1CC(=O)Nc2cc(S(=O)(=O)N3CCN(Cc4ccc5c(c4)OCO5)CC3)ccc2N1 | -
CCCNC(=O)C1CCN(c2ccc(-c3ccccc3)nn2)CC1 | -
CCOC(=O)CCc1c(C)nc2nc(CNc3cccc(C)c3)[nH]n2c1=O | +
Cc1cc(CC(=O)Nc2ccnn2Cc2cccc(Cl)c2)on1 | -
COc1ccc(C(=O)Nc2ccc(C)c(OCc3cc(=O)n4cccc(C)c4n3)c2)cc1 | -
Cc1ccc(C(=O)NCCn2c(C(F)(F)F)nc3cccnc32)cc1C | -
CC(C)N(Cc1nccn1C)C(=O)[C@@H]1C[C@@H](NC(=O)c2cccs2)CN1 | -
Cc1cccc(NS(=O)(=O)c2ccc3c(c2)CCN3C(=O)CCC(=O)N2CCCCCC2)c1 | -
Cc1cc(C)n(-c2cc(N3CCCCCC3)ncn2)n1 | -
CCCCOc1ccc(S(=O)(=O)N2CCN(c3nc(C)cc(N4CCCCC4)n3)CC2)cc1 | -
CCOc1ccc(N(Cc2nc3nc(C)cc(C)n3n2)C(=O)c2ccccc2C)cc1 | -
CCCCOC(=O)c1ccc(NC(=O)CN2c3ccc(F)cc3-c3ccccc3S2(=O)=O)cc1 | +
Cc1cccc(N(Cc2nc3nc(C)cc(C)n3n2)C(=O)c2ccc(C(C)(C)C)cc2)c1 | +
COc1ccc(NC2=NC(C(=O)NCc3ccccc3)CC(=O)N2)cc1 (configuration not stated) | -
CCC(CO)N(Cc1ccsc1)C(=O)c1ccc2cc[nH]c2c1 (configuration not stated) | -
CN(CCO)c1nc(Nc2ccccc2)c2cnn(-c3ccccc3)c2n1 | -
Clc1ccc(Nc2nc(N3CCN(c4ccccc4)CC3)nc3c2cnn3-c2ccccc2)cc1 | -
Cc1cc(C(=O)NCc2ccc3[nH]c(-c4ccc(F)cc4)c(C)c3c2)on1 | -
CC(C)(C)c1ccc(-c2nc3nc(CN4CCN(CCO)CC4)cc(=O)n3[nH]2)cc1 | -
Cc1ccc(-c2cc(C(=O)Nc3ccc(S(N)(=O)=O)cc3)no2)cc1 | -
CC(CCc1ccccc1)NC(=O)CN1c2ccc(Br)cc2-c2ccccc2S1(=O)=O (configuration not stated) | -
CC(=O)c1[nH]c(C)c(C(=O)N(Cc2ccsc2)CC2CCCO2)c1C (configuration not stated) | -
Cc1cc(C)cc(NC(=O)CN2CCCN(Cc3ccc(Cl)cc3)S2(=O)=O)c1 | -
CCOC(=O)CCc1c(C)nc2nc(CNc3ccc(F)cc3)[nH]n2c1=O | -
CC(c1cccc(-c2ccc3nc[nH]c3c2)c1)N(C)C (configuration not stated) | -
SMILES | FECH inh
O=C(CSc1cc(N2CCCCC2)ncn1)Nc1ccc2c(c1)OCCO2 | -
CCc1ccc2c(c1)-c1ccccc1S(=O)(=O)N2CC(=O)Nc1ccccc1C(=O)N1CCCC1 | -
CCc1cc(=O)[nH]c(SCc2nc(-c3ccccc3C)oc2C)n1 | -
COc1ccc(CC(=O)NCCn2c(-c3ccccc3)nc3cccnc32)c(Cl)c1 | -
Cn1c(=O)c(C(=O)NCc2ccc(F)cc2)nc2ccccc21 | -
CCOc1ccc(NCc2cc(=O)n3[nH]c(NCc4ccc(F)cc4)nc3n2)cc1 | -
CC(=O)c1ccc(N2CCN(S(=O)(=O)c3cc(C(=O)N4CCCC4)cs3)CC2)cc1 | +
COc1cccc(S(=O)(=O)NCc2nc3cccnc3n2Cc2ccccc2)c1 | -
Cc1ccc(NC(=O)NCCn2c(-c3ccncc3)nc3cccnc32)cc1Cl | +
Cc1ccc(C(=O)N(Cc2nc3nc(C)cc(C)n3n2)c2ccc(Cl)cc2)cc1 | -
CC(C)n1cc(C(=O)N2C[C@H]3OC(=O)N(CCN4CCCCC4)[C@H]3C2)cn1 | -
Cc1cccn2cc(C(=O)N[C@@H]3C[C@H]4C(=O)NCC(=O)N4C3)nc12 | -
CCNC(=O)CN1CCCCC1CCc1ccccc1 (configuration not stated) | -
NS(=O)(=O)c1ccc(CCNC(=O)CCC(=O)N2CC3CCCN3c3ccccc32)cc1 (configuration not stated) | -
Cc1ccc2cc(-c3noc(CCC(=O)N4CCC(C)CC4)n3)c(=O)[nH]c2c1 | -
Cc1ccc(S(=O)(=O)N2CCN(Cc3nc4cccnc4n3-c3ccccc3)CC2)cc1 | -
Cc1nc2c(C)cccc2cc1C(=O)N1CCC(Cc2nncn2C)CC1 | -
NS(=O)(=O)c1ccc(NC(=O)c2cc(-c3ccccc3)on2)cc1 | -
CC(Cc1cnccn1)Nc1nccc(CCC(F)(F)F)n1 (configuration not stated) | -
CC(CCc1ccccc1)NC(=O)CN1c2ccc(F)cc2-c2ccccc2S1(=O)=O (configuration not stated) | +
Cc1ccc(NC(=O)C2CCN(c3ccc(-c4cccs4)nn3)CC2)nc1 | -
CNc1nc(Nc2ccc(Cl)cc2)c2cnn(-c3ccccc3)c2n1 | -
CC(c1cccc(-c2cccc3c(N)ccnc23)c1)N(C)C (configuration not stated) | +
O=c1[nH]nc(C2CC2)n1Cc1ccc(Cl)cc1Cl | +
COc1ccccc1C(=O)N(Cc1nc2nc(C)cc(C)n2n1)c1ccc(C)cc1 | -
CSc1ccc(CNC(=O)CSc2cc(Oc3cc(C)cc(C)c3)ncn2)cc1 | +
CCc1cccc(NC(=O)CSc2cc(Oc3cc(C)cc(C)c3)ncn2)c1 | +
CCc1cc(=O)n2[nH]c(C)nc2n1 | -
Cc1ccc(NC(=O)c2ccccc2C)cc1OCc1cc(=O)n2cccc(C)c2n1 | -
O=C(c1c[nH]c(=O)cn1)N1CCCCC1CCn1ccnc1 (configuration not stated) | -
